An excerpt weighted towards active compounds, which were near 3.9% of everything screened.
Tb PFK inh – blocks T. brucei phosphofructokinase. T. brucei PFK, ADP-Glo luminescence. Potency, µM (titrated, usually from 57.5 µM), without a hit: at the top dose activity, negative = inhibition, actives largely listed as inhibitors. 330,000 tested, 0.17% active. AID 485367;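 further: 0% = uninhibited 1x PFK enzyme wells and -100% = no-enzyme wells; nearly all actives have a fitted effect of over 60% in size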
Target sequence (O15648 whole entry, looked up): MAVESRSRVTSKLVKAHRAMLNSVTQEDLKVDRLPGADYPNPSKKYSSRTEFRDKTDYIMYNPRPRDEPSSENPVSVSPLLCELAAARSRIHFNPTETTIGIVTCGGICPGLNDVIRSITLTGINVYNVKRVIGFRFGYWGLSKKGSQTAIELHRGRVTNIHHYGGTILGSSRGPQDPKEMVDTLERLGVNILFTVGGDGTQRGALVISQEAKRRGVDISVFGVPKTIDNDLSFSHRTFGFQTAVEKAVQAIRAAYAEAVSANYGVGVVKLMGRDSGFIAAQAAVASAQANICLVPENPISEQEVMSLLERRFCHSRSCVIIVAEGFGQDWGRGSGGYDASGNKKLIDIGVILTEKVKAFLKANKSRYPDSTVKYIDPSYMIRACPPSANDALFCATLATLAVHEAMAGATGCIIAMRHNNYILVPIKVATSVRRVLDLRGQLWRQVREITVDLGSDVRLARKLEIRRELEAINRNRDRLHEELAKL
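In TEA buffer at pH 8.0 with 5 mM MgCl2, enzyme (1.25 nM) converted F6P (0.5 mM) and ATP (0.1 mM) for 45 min at room temperature. ADP product was read by luciferase luminescence.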
VDR inhibitor – blocks the human vitamin D receptor | P11473 | Potency, µM, for the others: max response, negative = inhibition, actives largely listed as inhibitors | 400,000 tested, 0.93% active | VDR-SRC2-3 peptide fluorescence polarization, 2 h; further: on the % scale 0 is the no-effect control and ±100 the full control effect
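Fluorescence polarization assay measuring small-molecule disruption of VDR binding to the coregulator peptide SRC2-3. Compounds were pin-transferred (23 nl) into the reagent mix and incubated 2 h at room temperature before reading.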
BRCA1 expr up – increases BRCA1 expression; MCF7-BRCA1-FFLuc reporter, luminescence, 48 h; response scale: scaled: vehicle 0%, 10 µM genistein 100%; Potency, µM (highest dose often 46.1 µM), for inactives: at the top dose activation, hits mostly activators; 380,000 tested, 1.1% active; AID 624202; further: nearly all actives have a fitted effect of over 80% in size
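Luminescence from a BRCA1-driven firefly luciferase in MCF7 cells was read after 48 h compound exposure at 37 C. Data normalized against DMSO and a 10microM genistein activation control, then curve-fitted across the titration.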
PLK1 PBD block – PLK1 (human) polo-box domain binding inhibition; P53350; Plk1 PBD binding of FITC phosphopeptide, fluorescence polarization; Potency, µM, for the others: max response, negative = inhibition, most hits filed as inhibitors; 360,000 tested, 2.8% active; further: series mostly up to about 57 µM; on the % scale 0 is the no-effect control and ±100 the full control effect; nearly all actives have a fitted effect of over 65% in size
Starred values were filed as active, the others as inactive; ? = inconclusive; / = no result shown; ! = not active in a repeat. The call rests on the fitted dose curve; in most records, active means well fitted curve in the direction sought with a large enough effect; inconclusive means small, poorly fitted or top-dose-only effect, or another doubt; inactive means no such curve, though single readings can be large; an effect the other way counts as inactive or inconclusive. Potency means the concentration at half of the fitted maximal effect.

SMILES | Tb PFK inh | VDR inhibitor | BRCA1 expr up | PLK1 PBD block
CC(C)CCNC(=O)c1cccc(S(=O)(=O)N2CCc3ccccc32)c1 | -3.5% | 12.6% | -46.9% | -2.4%
CCn1cnc2c1c(=O)[nH]c(=O)n2Cc1ccccc1 | -1.5% | -4.5% | -6.9% | -0.3%
CCC(CC)c1nnc(NC(=O)C2CC(=O)N(CCc3ccc(F)cc3)C2)s1 (centres undefined) | -1.5% | 79.4µM* | -21.6% | 23.8µM*
CC1Cc2cc(/C(O)=C3/C(=O)C(=O)N(CC4CCCO4)C3c3ccco3)ccc2O1 (centres undefined) | -11.6% | -11.8% | -0.9% | 29.9µM*
COc1ccc(NC(=O)CSc2nc(SC)ns2)cc1 | -0.1% | 4.2% | 4.47µM* | -7.5%
O=C(Nc1nc(-c2ccc(Cl)cc2)cs1)C1CCCO1 (centres undefined) | -5.1% | 9.0% | 6.31µM* | 5.9%
CC1(C)CC(=O)C2=C(C1)c1c(ccc3ccccc13)NC2c1cc([N+](=O)[O-])cc([N+](=O)[O-])c1O (centres undefined) | ? | -5.7% | -80.6% | 3.36µM*
O=C1CN(C(=O)COc2ccc([N+](=O)[O-])cc2Cl)c2ccccc2N1 | 5.1% | -3.2% | 11.2µM* | -0.5%
COCc1cc(C)nc2sc(C(=O)Nc3cccc(OC)c3)c(N)c12 | -3.7% | 3.0% | 2.51µM* | -13.7%
CC(=O)c1cc(CN2CCN(Cc3ccc(C)cc3)C(CCO)C2)cs1 (centres undefined) | -0.4% | 2.8% | -17.7% | -8.8%
COc1ccc(CNC(=O)CN(c2ccccc2OC)S(=O)(=O)c2ccc(C)cc2)cc1 | / | 20.1% | / | /
Cc1cccc(-n2ccnc2SCC(=O)Nc2cc(C)on2)c1 | -1.7% | -0.9% | -9.7% | 26.7µM*
Cc1ccc(CCNC(=O)C2CCCN(S(=O)(=O)c3c(C)nn(C)c3C)C2)cc1 (centres undefined) | 0.8% | -9.0% | -0.2% | 26.7µM*
Cc1nn(C(=O)c2cccc([N+](=O)[O-])c2C)c(C)c1S(=O)(=O)N1CCCCCC1 | / | 4.4% | 24.1% | /
COc1cc(Cl)c(C)cc1NC(=O)c1cnc(N2CCCCC2)c2ccccc12 | / | 7.0% | / | /
COC(=O)C[C@@H]1CC[C@@H](NS(=O)(=O)c2ccccc2OC)[C@@H](CO)O1 | / | / | / | -7.7%
O=C(/C(=C\c1ccccc1)c1nc2ccccc2[nH]1)c1ccc(Cl)cc1 | -4.0% | ? | -96.7% | -2.3%
CC(C)(C)c1ccc(NC(=O)c2ccc(=O)[nH]n2)cc1 | 1.2% | -3.5% | ? | -6.0%
Cc1cccc(C(=O)NC(=S)Nc2ccc(S(=O)(=O)N3CCN(C)CC3)cc2)c1 | 0.4% | -5.0% | -20.6% | 21.2µM*
COc1cccc(CCC2C(=O)CCCC2=O)c1 | / | -12.4% | -1.8% | -5.4%
O=[N+]([O-])c1ccc(O)c2ncccc12 | 1.6% | 39.8µM*! | -76.1% | -13.3%
CCN(CC)S(=O)(=O)c1ccc(Cl)c(NC(=S)NC(=O)C2CCCC2)c1 | 7.8% | -4.8% | -60.8% | -10.4%
COc1ccc(NC(=O)c2ccc(COc3ccccc3Br)o2)cc1OC | -2.1% | 9.7% | -38.8% | -2.8%
Cn1c(=O)c2[nH]c(CCCCCCCc3nc4ccccc4[nH]3)nc2n(C)c1=O | / | -14.5% | -39.4% | 4.3%
Cn1c(Cc2ccccc2)nnc1SCC(=O)c1ccc(Br)s1 | -0.1% | -27.9% | 6.0% | 21.2µM*
SMILES | Tb PFK inh | VDR inhibitor | BRCA1 expr up | PLK1 PBD block
O=C(Nc1nnc(-c2ccc3c(c2)CCCC3)o1)c1ccc(Cl)cc1Cl | 1.4% | -6.6% | -56.9% | 21.2µM*
COc1ccccc1C(=O)NNC(=O)c1cccc([N+](=O)[O-])c1 | -19.5% | -0.9% | 2.1% | -9.6%
COc1[nH]c(/N=C/c2ccco2)c(C#N)c1C#N | / | ? | 2.2% | /
CCOC(=O)c1c(NC(=O)CCc2ccc(CC)o2)sc(C)c1C | -3.8% | -25.6% | -38.7% | 26.7µM*
CN(C)CCNC(=O)c1ccc2c(=O)n(Cc3ccc(Cl)cc3)c(=S)[nH]c2c1 | 3.4% | -13.2% | -27.1% | -28.5%
COc1cccc(C(=O)NCCSCc2ccccc2Cl)c1 | -0.3% | 1.1% | 54.1% | -13.5%
COc1ccc(S(=O)(=O)N2CCC(C(=O)N3CCCCCC3)CC2)cc1 | 3.3% | -9.5% | -15.5% | 10.6µM*
CC1CCCN(CCCNC(=O)c2ccc3c(c2)N(Cc2cccc(Cl)c2)C(=O)c2ccccc2S3(=O)=O)C1 (centres undefined) | / | 0.6% | / | /
CCC(=O)Nc1ccccc1-c1nc2ccccc2n(C(CC)C(=O)Nc2cccc(C(C)=O)c2)c1=O (centres undefined) | / | 3.9% | / | /
Nc1c(C(=O)Nc2ccc(F)cc2)sc(=S)n1-c1ccccc1F | -24.9% | ? | 58.1% | 4.74µM*
CC(=O)N[C@@H](CSC/C=C(\C)CCC=C(C)C)C(=O)O | / | 0.1% | / | /
Cc1ccc(NC(=O)CSc2nnc(-c3ccco3)c(-c3ccco3)n2)cc1 | -26.9% | ? | -48.6% | 26.7µM*
CC1=C(C)CC(C(=O)Nc2ccc(C(=O)N3CCOCC3)cc2)C(C(=O)O)C1 (centres undefined) | -11.7% | -22.3% | 0.0% | 21.2µM*
Nc1cccc2c(O)cc(S(=O)(=O)O)cc12 | / | 12.6µM* | -8.4% | 13.4µM*
CCCOc1ccc(Cl)cc1CNc1ccccc1 | -3.1% | -9.8% | -8.3% | 16.8µM*
CCc1cc2c(cc3c(=O)n(CC(=O)NC4CCC(C)CC4)ncn32)s1 (centres undefined) | / | 8.7% | / | /

Screening data (PubChem BioAssay)
